Measured values from doi:10.1101/2024.03.05.583629.

What follows are sequences tested against pT7_6His-AlfaTag-ZIF268 (human, UniProt P18146 335-423) (assay: PADIT-seq). Settings: dsDNA, one strand shown.

In order of falling binding signal:
1. CTCGAGGATATCAAGATCTGGCCTCGGCGCGTGGATCGGAACCTCTAGCTAGCCGACTCACTATAGGGATAATCGCCCTGAGCAAAGACC  0.142 ± 0.102 log2FC
2. CTCGAGGATATCAAGATCTGGCCTCGGCCGCCCAAACGGAACCTCTAGCTAGCCGACTCACTATAGGGATAATCGCCCTGAGCAAAGACC  0.0706 ± 0.0989 log2FC
3. CTCGAGGATATCAAGATCTGGCCTCGGCGCGTGGCGGGGAACCTCTAGCTAGCCGACTCACTATAGGGATAATCGCCCTGAGCAAAGACC  0.049 ± 0.11 log2FC
